Compound activity deposited in PubChem BioAssay by National Center for Advancing Translational Sciences (NCATS).
The sample as a whole holds a higher share of hits than the screen did.
HT1080NT lethal = kills 2HG-producing HT-1080-NT fibrosarcoma cells; HT-1080-NT fibrosarcoma viability, CellTiter-Glo ATP luminescence, 48 h; AID 686970; 360,000 tested, 1.6% active; Potency, µM (titrated, usually from 46.1 µM), usual class: cytotoxic;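 further: NT is the 2HG producing partner of a matched IDH1 knockdown line; nearly all actives have a fitted effect of over 55% in size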
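HT-1080-NT; 750 cells/well; 5% FBS RPMI; 48 h compound, 37 degrees C; CellTiter-Glo luminescence; curve fitting and curve-class assignment.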
HT1080 IDH1KD tx = kills HT-1080 cells with IDH1 knockdown | HT-1080 IDH1 knockdown viability, ATP luminescence, 48 h | Potency, µM (titrated, usually from 46.1 µM), hits mostly cytotoxic | 360,000 tested, 2% active | AID 686971
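Using the IDH1-knockdown HT-1080 line run in the same batch and compound series as the NT line, viability after 48 h at 37 °C was determined by CellTiter-Glo luminescence and expressed as % activity.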
IL-1B inflam inh = blocks inflammasome-driven IL-1 beta release | THP-1 LPS/ATP IL-1B secretion, AlphaLISA, 16 h; stronger effect = lower value | activity change, % at 57.5 µM | 360,000 tested, 4.7% active | AID 743279; in the data active means activity change below about -50%; inconclusive means mostly about -30% to -49%
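Secreted IL-1B measured by AlphaLISA bead assay after 16 h compound exposure of THP-1 cells; compounds (final up to 57.5 uM) added 1 h before LPS (250 ng/mL) and ATP (1.25 mM) stimulation; lower signal means less secretion.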
TDP1 cell CPT = DT40-hTDP1 cell growth loss with CPT; chicken DT40 Tdp1-/-;hTDP1 cells + 20 nM CPT, ATP luminescence, 48 h; Potency, µM (doses to about 46.2 µM), most hits filed as inhibitors; 420,000 tested, 12% active; AID 686979; further: nearly all actives have a fitted effect of over 55% in size
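Cell growth measured by CellTiter-Glo luminescence after a minimum 48 h, 37 C compound exposure with 20 nM CPT in Tdp1-knockout DT40 cells stably expressing hTDP1, seeded 400/well; qHTS titration format.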
DT40 TDP1 no CPT = qHTS for Inhibitors of human tyrosyl-DNA phosphodiesterase 1 (TDP1): qHTS in cells in absence of CPT; 420,000 tested, 15% active; Potency, µM (top dose mostly 46.2 µM), usual class: inhibitors; DT40 Tdp1-/- hTDP1 cells, no CPT, ATP luminescence, 48 h; further: nearly all actives have a fitted effect of over 55% in size
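A cellular qHTS used chicken DT40 cells lacking endogenous Tdp1 but carrying stably transfected human TDP1. Compounds were applied without camptothecin, and cell growth kinetics were judged by ATP-dependent luminescence after ≥48 hr.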
12-LOX inh = blocks human arachidonate 12S-lipoxygenase. P18054. purified 12hLO, xylenol orange hydroperoxide absorbance. Potency, µM (series often up to 108 µM), most hits filed as inhibitors. 580,000 tested, 1.1% active. AID 1671190
Target sequence (P18054 whole entry, looked up): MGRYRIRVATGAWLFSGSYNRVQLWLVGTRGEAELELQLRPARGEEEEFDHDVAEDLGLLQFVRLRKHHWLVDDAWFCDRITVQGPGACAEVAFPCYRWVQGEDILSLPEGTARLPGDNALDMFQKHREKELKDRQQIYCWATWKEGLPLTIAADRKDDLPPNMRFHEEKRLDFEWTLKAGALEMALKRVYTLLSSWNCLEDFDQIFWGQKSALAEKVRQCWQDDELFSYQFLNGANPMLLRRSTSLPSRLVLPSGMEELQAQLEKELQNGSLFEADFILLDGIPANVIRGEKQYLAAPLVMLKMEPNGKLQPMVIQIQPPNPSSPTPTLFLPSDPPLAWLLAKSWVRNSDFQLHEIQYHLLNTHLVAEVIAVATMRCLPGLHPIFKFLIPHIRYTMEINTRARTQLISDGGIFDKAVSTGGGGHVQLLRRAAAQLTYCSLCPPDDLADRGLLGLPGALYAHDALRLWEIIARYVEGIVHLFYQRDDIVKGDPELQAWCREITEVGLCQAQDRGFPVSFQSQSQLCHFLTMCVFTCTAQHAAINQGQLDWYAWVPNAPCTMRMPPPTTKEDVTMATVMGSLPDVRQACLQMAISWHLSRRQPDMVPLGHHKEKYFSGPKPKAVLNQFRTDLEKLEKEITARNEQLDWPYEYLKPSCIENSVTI
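Purified human 12hLO (150 nM final) in 25 mM Hepes, 0.01% Triton X-100, pH 7.0 was preincubated 15 min at room temperature with compound. Then 40 uM arachidonic acid was added, 30 min. Hydroperoxide was read by Fe-XO absorbance ratio 573/405 nm.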
Hits are given with their value; n = inactive; u = inconclusive; x = no result given; ! = not confirmed by another sample. Unless noted, the call rests on the fitted dose curve; in most records, active means well fitted curve in the direction sought with a large enough effect; inconclusive means small, poorly fitted or top-dose-only effect, or another doubt; inactive means no such curve, though single readings can be large; an effect the other way counts as inactive or inconclusive.

SMILES	HT1080NT lethal	HT1080 IDH1KD tx	IL-1B inflam inh	TDP1 cell CPT	DT40 TDP1 no CPT	12-LOX inh
NC(=O)[C@@H]1CN(C(=O)CCn2cccn2)C[C@H]1COc1ccccc1	x	x	x	x	x	n
CCCCCCCCCC[n+]1cc(Br)cc(Br)c1	x	x	x	0.79µM	0.45µM	x
Cc1ccc(C(=O)NCCC(=O)N2CCCC2)cc1C	x	x	x	x	x	n
CC[N+](CC)(CC)CCOc1ccc(/C=C/c2ccccc2)cc1	u	16µM	n	4.6µM	2.6µM	50µM!
O=C(C1CC1)N1CCN(c2nc3c(Cl)cccc3s2)CC1	x	x	x	21µM	21µM	u
Cc1cc(C)cc(OCC(=O)N2CCC(c3nc4ccccc4o3)CC2)c1	x	x	x	u	16µM	n
Cc1nonc1CC(=O)N1CCCC(CNS(=O)(=O)c2cccs2)C1 (stereo not drawn)	x	x	x	x	x	n
CC(C)[C@H]1COCCS(=O)(=O)N1Cc1ccccc1-c1cccc2c1oc1ccccc12	n	n	n	u	18µM	n
O=C(N/N=C/c1cccc2ccccc12)c1n[nH]c2c1CCCC2	1.5µM	1.5µM	n	4.6µM	4.1µM	n
CC(C)OC(=O)c1cccc(C(=O)Oc2ccccc2)n1	n	n	n	n	n	n
COc1ccc(C(=O)/C=C/c2ccccc2C(F)(F)F)cc1	u	u	-73.1	29.1µM	23.1µM	n
O=C(O)COc1ccc(-c2nc(-c3ccccc3)c(-c3ccccc3)[nH]2)cc1	u	u	n	n	n	n
CNc1ncnc(Sc2nc(N)nc3nc[nH]c23)c1[N+](=O)[O-]	2.9µM	1.3µM	-59	2.1µM	4.6µM	n
Cc1cc(=O)n2[nH]c(-c3ccccc3)cc2n1	n	n	n	n	n	n
COc1ccc(-c2ccc(CCC(=O)O)n2-c2ccccc2OC)cc1	18.4µM	16.4µM	n	u	23.1µM	u
CCOC(=O)C1(c2ccccc2)CCCNC1=O (stereo not drawn)	n	u	n	u	u	n
COc1cccc(C(C(=O)NCc2ccccc2)N2CCN(c3cccc(C)c3C)CC2)c1OC (stereo not drawn)	u	u	u	18µM	18µM	n
CCOc1ccccc1C(=O)NC1CCN(CC(=O)Nc2cc(OC)ccc2OC)CC1	n	n	n	21µM	16µM	n
Cc1ccc(CNc2oc(-c3ccc(S(=O)(=O)N4CCc5ccccc5C4)cc3)nc2C#N)cc1	x	x	x	x	x	n
CCCN(CCC)Cc1cc(=O)oc2cc(OC)c(Cl)cc12	n	n	n	u	u	32µM
CCN(CC)c1ccc(/C=C/C(=O)c2cccnc2)cc1	n	n	n	u	20.6µM	n
Cc1nc2c(=O)[nH]c(=S)n(C)c2nc1C	n	n	n	u	u	32µM
CCOC(=O)C1(C)CCCCCN1C(=O)c1ccc(OC)c(C(F)(F)F)c1 (stereo not drawn)	n	n	n	23µM	10µM	n
O=C(CC(SCc1ccco1)c1ccc(O)cc1)c1cccs1 (stereo not drawn)	n	n	-52	u	23µM	n
CC(=O)Nc1ccc(NC(=O)Cn2cnc3c(cnn3C(C)(C)C)c2=O)cc1	n	n	n	n	n	n
SMILES	HT1080NT lethal	HT1080 IDH1KD tx	IL-1B inflam inh	TDP1 cell CPT	DT40 TDP1 no CPT	12-LOX inh
CC(C)(C)C(=O)/C(=C/c1ccc(Cl)cc1)n1cncn1	16.4µM	n	-97.0	5.8µM	5.17µM	n
Cc1cccc(C)c1-n1nnnc1C(c1ccnc2ccccc12)N1CCN(CCN(C)C)CC1 (stereo not drawn)	n	n	n	u	u	n
COc1cc(Cl)ccc1OCc1cc(C(=O)N2C[C@H]3CC[C@H]2C3)no1	n	n	n	u	n	n
c1ccc(COc2ncnc3c2ncn3CCCNCCN2CCOCC2)cc1	n	n	n	n	n	n
CCc1ccc(S(=O)(=O)c2nnn3c2nc(Nc2ccc(NC(C)=O)cc2)c2sccc23)cc1	x	x	x	23µM	u	u
CN(C)c1ccc(C(=S)N2CCCCCC2)cc1	n	u	n	u	16µM	40µM
O=C(c1cn(-c2ccccc2)nc1-c1cccnc1)N1CCN(c2ccccc2O)CC1	x	x	x	x	x	n
COc1ccc(NC(=O)c2ccccc2SCc2ccc(C#N)cc2)cc1OC	x	x	x	x	x	35.5µM
CC(=O)c1ccc(S(=O)(=O)N2CCn3cccc3C2c2ccc(C)cc2)cc1 (stereo not drawn)	x	x	x	20.6µM	u	n
COC(=O)c1cc(N)cc(C(=O)OC)c1	x	x	x	x	x	n
Cc1ccc(CS(=O)(=O)c2ccc(C(=O)N3CCCCC3)cc2[N+](=O)[O-])cc1	n	n	n	u	u	n
